A selection: hits, their analogues and other compounds. The true share with any hit is near 2.4%.
TLR4-MyD88 BLA – TLR4-MyD88 interaction inhibition in cells; HeLa CL3-4 TLR4/MyD88 BLA complementation, FRET ratio; inhibition, % at 8.4 µM; 200,000 compounds, 0.18% hits; AID 861; in the data active = inhibition above about 25%
NOD2-RIPK2 inh – inhibitors of human NOD2-RIPK2 interaction | inhibition, % at 4.98 µM | CHO BLA complementation NOD2-RIPK2, CCF4 ratio | AID 624267 | 360,000 compounds, 0.38% hits | O43353; in the data active = inhibition above about 21%
CRFBP-R2 block – blocks CRF-induced signaling of the CRF-BP/CRF-R2 complex | AID 588475 | inhibition, % at 11.8 µM | HEK293 CRF-R2/CRF-BP, CRF-induced calcium fluorescence | 350,000 compounds, 0.59% hits;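 active = inhibition of the ligand-induced calcium signal above about 50% at the single tested concentration, limit read from the data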
HTR2A ag – activates the mouse 5-HT2A serotonin receptor; CHO-K1 mHTR2A beta-arrestin complementation, luminescence; percent of 30 µM serotonin response; activation, % at 7.6 µM; 360,000 compounds, 0.66% hits; AID 624169;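 active = activation above a run cutoff, the mean activation of all tested compounds plus 3 SD, cut at about 14% in these data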
Target sequence (P35363 whole entry, looked up): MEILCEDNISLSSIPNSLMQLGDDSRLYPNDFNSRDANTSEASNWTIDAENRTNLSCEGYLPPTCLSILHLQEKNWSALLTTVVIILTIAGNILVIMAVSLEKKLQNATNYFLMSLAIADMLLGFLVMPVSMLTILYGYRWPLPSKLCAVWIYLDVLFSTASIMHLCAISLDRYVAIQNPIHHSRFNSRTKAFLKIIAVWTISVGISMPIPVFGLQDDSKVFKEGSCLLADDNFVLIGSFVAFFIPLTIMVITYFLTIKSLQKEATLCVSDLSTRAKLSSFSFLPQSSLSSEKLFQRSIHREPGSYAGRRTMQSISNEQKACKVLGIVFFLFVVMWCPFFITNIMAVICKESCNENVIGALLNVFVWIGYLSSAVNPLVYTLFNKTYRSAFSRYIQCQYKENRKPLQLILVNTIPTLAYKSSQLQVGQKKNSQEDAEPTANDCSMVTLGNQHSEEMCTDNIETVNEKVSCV
ABHD5 PLIN5 PPI – ABHD5-PLIN5 protein interaction inhibition; Q00G26+Q8WTS1; inhibition, % at 4 µM; Split G. princeps luciferase complementation, luminescence, 4 h; 360,000 compounds, 0.78% hits; AID 602281;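 active = inhibition above the mean inhibition across every tested compound plus 3 SD, cut at about 22% in these data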
TLR9-MyD88 block – blocks human TLR9 binding to MyD88 | Q9NR96+Q99836 | CHO BLA complementation TLR9-MyD88, CCF4 FRET ratio | inhibition, % at 4.98 µM | 340,000 compounds, 0.21% hits;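 active = inhibition above the mean over all tested compounds plus 3 SD, cut at about 21% in these data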
TLR9-MyD88 conf – TLR9-MyD88 interaction inhibition, confirmation. shares compounds with TLR9-MyD88 block. 680 compounds, 51% hits. inhibition, % at 4.98 µM. CHO TLR9/MyD88 BLA complementation, CCF4 FRET ratio;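 active = mean inhibition across three repeats above about 21% taken from the earlier screen, limit read from the data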;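 note: blue over green emission ratio reports constitutive TLR9 MyD88 association via BLA complementation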
BLA counter-1 – non-selective beta-lactamase inhibitors in TLR9-MyD88 counter-screen. shares compounds with TLR9-MyD88 block. CHO-BLA cells, CCF4 FRET ratio, BLA reporter. inhibition, % at 4.98 µM. 680 compounds, 7% hits. AID 540251;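 active = mean inhibition above a 50% cutoff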;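 note: counterscreen of TLR9-MyD88 hits on CMV-driven BLA in CHO-K1 cells; higher means less blue over green ratio so more BLA blockade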
TLR9 CHO cytotox – CHO cell toxicity counter-screen for TLR9-MyD88 inhibitors; shares compounds with TLR9-MyD88 block; TLR9-MyD88 CHO cells cytotoxicity, luminescence; inhibition, % at 4.98 µM; 680 compounds, 39% hits; AID 588336; in the data active = inhibition above about 11%
ABHD5 PLIN5 conf – ABHD5-PLIN5 interaction inhibition, confirmed; shares compounds with ABHD5 PLIN5 PPI; biochemical ABHD5-PLIN5 interaction, luminescence; inhibition, % at 4 µM; 2,200 compounds, 67% hits; AID 651612; in the data active = inhibition above about 23%
HNF4 split-luc – counter-screen for ABHD5-PLIN5 inhibitors: HNF4 split-luciferase | shares compounds with ABHD5 PLIN5 PPI | HNF4 dimerization, luminescence, biochemical | inhibition, % at 4 µM | 2,200 compounds, 77% hits;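 active = mean inhibition across replicate wells exceeding the computed hit threshold, cut at about 13% in these data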;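 note: light from luciferase halves that rejoin when HNF4 fusion proteins dimerize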
NOD2-RIPK2 conf – NOD2-RIPK2 interaction inhibition confirmed | shares compounds with NOD2-RIPK2 inh | CHO cells, NOD2-RIPK2 BLA complementation, CCF4 FRET | inhibition, % at 4.98 µM | 1,200 compounds, 70% hits | AID 624370;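 active = mean inhibition across replicates above a set limit taken from the earlier primary screen, cut at about 21% in these data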
BLA counter-2 – hits BLA reporter in NOD2-RIPK2 inhibitor counterscreen. shares compounds with NOD2-RIPK2 inh. CHO BLA reporter, CCF4 FRET ratio. inhibition, % at 4.98 µM. 1,200 compounds, 57% hits;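 active = mean inhibition above the low-control mean inhibition plus three low-control SD, cut at about 11% in these data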
Large screens that a line does not name were inactive (follow-up assays come after a bar, where shown).

CCOC(=O)C1=C(CSc2nc(-c3ccccc3)ccc2C#N)OC(N)=C(C#N)C1c1ccccc1 (stereo not drawn)	NOD2-RIPK2 inh 35.6, TLR9-MyD88 block 31.7 | TLR9-MyD88 conf inactive | BLA counter-1 inactive | TLR9 CHO cytotox 19.9 | NOD2-RIPK2 conf 25.0 | BLA counter-2 24.9
CC(=O)Nc1ccc(NC(=O)c2nc(S(=O)(=O)Cc3cccc(C)c3)ncc2Cl)cc1	NOD2-RIPK2 inh 82, CRFBP-R2 block 73, ABHD5 PLIN5 PPI 66, TLR9-MyD88 block 27 (no result: TLR4-MyD88 BLA) | TLR9-MyD88 conf 44 | BLA counter-1 inactive | TLR9 CHO cytotox 97 | NOD2-RIPK2 conf 81 | BLA counter-2 44
COc1ccccc1CNC(=O)CN1C(=O)c2cccc(N)c2C1=O	NOD2-RIPK2 inh 31, TLR9-MyD88 block 36 (no result: TLR4-MyD88 BLA) | TLR9-MyD88 conf inactive | BLA counter-1 inactive | TLR9 CHO cytotox inactive | NOD2-RIPK2 conf 46 | BLA counter-2 49
Nc1cccc2c1C(=O)N(CCOc1ccc(F)cc1)C2=O	NOD2-RIPK2 inh 22, TLR9-MyD88 block 23 (no result: TLR4-MyD88 BLA) | TLR9-MyD88 conf inactive | BLA counter-1 inactive | TLR9 CHO cytotox inactive | NOD2-RIPK2 conf 33 | BLA counter-2 44
Cc1ccc(S(=O)(=O)N2C3CCCCC3O[C@H]2CC(=O)c2cccs2)cc1 (stereo partly drawn)	none (no result: TLR4-MyD88 BLA, CRFBP-R2 block, TLR9-MyD88 block)
CC(=O)C1=C(C)NC(SCSc2ccccc2)=C(C#N)C1c1cccnc1 (stereo not drawn)	none (no result: NOD2-RIPK2 inh, HTR2A ag, ABHD5 PLIN5 PPI, TLR9-MyD88 block)
O=C(NC1CCCC1)C(c1ccco1)N1CCC(O)(c2ccc(Cl)cc2)CC1 (stereo not drawn)	none (no result: TLR4-MyD88 BLA, CRFBP-R2 block, TLR9-MyD88 block)
COc1cccc(NC(=O)c2nc(S(C)(=O)=O)ncc2Cl)c1	NOD2-RIPK2 inh 74, ABHD5 PLIN5 PPI 53, TLR9-MyD88 block 45 (no result: TLR4-MyD88 BLA) | TLR9-MyD88 conf 42 | BLA counter-1 inactive | TLR9 CHO cytotox 100 | ABHD5 PLIN5 conf 77 | HNF4 split-luc 102 | NOD2-RIPK2 conf 67 | BLA counter-2 32
Cc1cc(NC(=O)CS(=O)(=O)c2cn(Cc3cccc(C(F)(F)F)c3)c3ccccc23)no1	none (no result: TLR4-MyD88 BLA, CRFBP-R2 block, TLR9-MyD88 block)
COc1ccc(/C=C/C(=O)OCC(=O)N2c3ccccc3CC2C)c(OC)c1 (stereo not drawn)	none (no result: TLR4-MyD88 BLA)
CC(C)CNC(=O)COC(=O)c1c2c(nc3ccccc13)/C(=C\c1cccs1)CC2	NOD2-RIPK2 inh 47, TLR9-MyD88 block 30 (no result: TLR4-MyD88 BLA) | TLR9-MyD88 conf 46 | BLA counter-1 54 | TLR9 CHO cytotox 12 | NOD2-RIPK2 conf 70 | BLA counter-2 77
CCc1ccc(NC(=O)c2nc(S(=O)(=O)Cc3ccccc3)ncc2Cl)cc1	NOD2-RIPK2 inh 96, ABHD5 PLIN5 PPI 77, TLR9-MyD88 block 47 (no result: TLR4-MyD88 BLA, CRFBP-R2 block) | TLR9-MyD88 conf 50 | BLA counter-1 inactive | TLR9 CHO cytotox 98 | ABHD5 PLIN5 conf 89 | HNF4 split-luc 89 | NOD2-RIPK2 conf 94 | BLA counter-2 40
CC1(C(=O)Nc2cccc(C#N)c2)CCN1C(=O)C1(c2ccccc2)CC1 (stereo not drawn)	none (no result: TLR4-MyD88 BLA, CRFBP-R2 block, TLR9-MyD88 block)

High-throughput results (PubChem)
